This is part of a sample that, as a whole, favours compounds with a hit. Of some 83,000 tested, about 20% had one in any assay.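 Compound tested at a single concentration for 48 hours in 96-well plates; a percent growth value below 10 was scored as active.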 Calls of active or inactive are those of the source.
Legend:
Experiment in all cases: NCI-60 one-dose screen, 48 h (100 = growth as untreated, 0 = no growth, -100 = all killed)
Details in all cases: 10 µM
[1] = tested on: RPMI-8226 leukemia
[2] = tested on: OVCAR-8 ovarian
[3] = tested on: OVCAR-5 ovarian
[4] = tested on: OVCAR-4 ovarian
[5] = tested on: SK-OV-3 ovarian
[6] = tested on: IGROV1 ovarian
[7] = tested on: OVCAR-3 ovarian
[8] = tested on: HS 578T breast
[9] = tested on: NCI/ADR-RES ovarian

Measured: growth

COc1ccc2nc(Cl)c(-c3cc(-c4ccccc4)nc(=O)[nH]3)cc2c1
active: [1] -14.7% | [9] 6.75%
inactive: [2] 11.3% | [3] 93.1% | [4] 85.3% | [5] 108% | [6] 78.2% | [7] 16.6% | [8] 77.3%

COc1ccccc1[C@H]1C(C(=O)c2ccc(Cl)cc2)C2(N[C@@H]1c1ccccc1)C(=O)Nc1ccccc12 (some centres not stated)
inactive: [4] 24.8% | [5] 16.9%
active: [1] 5.12% | [2] 4.63% | [3] -24.8% | [6] -3.06% | [7] -42.7% | [8] -12.9% | [9] -69.7%

CCCCCCCCCCCCCCCCCCCC(=O)NCCc1c[nH]c2ccc(O)cc12
inactive: [1] 28.2% | [2] 102% | [3] 111% | [4] 98% | [5] 137% | [6] 93.6% | [7] 87.4% | [8] 112% | [9] 96.2%

Cc1ccc(-c2nc3ccc(C(=O)N=Nc4c(O)[nH]c5ccc(Cl)cc45)cc3[nH]2)cc1
active: [2] -33.9% | [4] -63.6% | [7] -47.2% | [8] -0.441%
inactive: [1] 32.6% | [3] 18.2% | [5] 30.7% | [6] 18.1% | [9] 54.1%

O=c1[nH]n(C(=S)N/N=C/c2ccc(F)cc2)c(=O)c2ccccc12
active: [1] -22.5%
inactive: [2] 36.4% | [3] 91.2% | [4] 82% | [5] 102% | [6] 90.5% | [7] 32.5% | [8] 91.6% | [9] 31.1%

CCN1CCN(Cc2ccc(NC(=O)c3cccc(-n4cc(-c5ccc(NC(C)=O)nc5)nn4)c3)cc2C(F)(F)F)CC1
inactive: [1] 80.6% | [2] 99% | [3] 158% | [4] 98% | [5] 96.6% | [6] 127% | [7] 131% | [8] 101% | [9] 100%

O=C1Nc2ccc(F)cc2/C1=C/c1cccc(OCc2ccccc2)c1
active: [1] -28.1% | [7] 7.98% | [9] -13.9%
inactive: [2] 24.6% | [3] 66% | [4] 36.4% | [5] 66.7% | [6] 36.6% | [8] 32.3%

COc1ccc([C@H]2C(C(=O)c3ccc(Cl)cc3)C3(N[C@@H]2c2ccccc2)C(=O)Nc2ccc(Cl)cc23)cc1 (some centres not stated)
active: [1] -11% | [3] -23.4% | [6] -1.76% | [7] -10.8% | [8] -10.1% | [9] -47.1%
inactive: [2] 15.3% | [4] 20.4% | [5] 17.3%

O=C1Nc2ccc(F)cc2/C1=C/c1cccc(OCc2ccccn2)c1
active: [8] -6.56% | [9] 7.99%
inactive: [1] 18.6% | [2] 25.7% | [3] 60.4% | [4] 61.3% | [5] 69.6% | [6] 41.9% | [7] 27%

COc1ccsc1/C=N/NC(=O)c1[nH]c2ccc(Br)cc2c1-c1ccccc1
active: [1] -13.6% | [2] -16.2% | [8] -1.24% | [9] -23.9%
inactive: [3] 26.6% | [4] 22.1% | [5] 20.9% | [6] 22.6% | [7] 25.8%

COc1ccc(CCN2C(=O)/C(=C/c3csc(C#N)n3)SC2=S)cc1
active: [1] -0.42% | [2] -5.34% | [7] -39%
inactive: [3] 76.7% | [4] 38.4% | [5] 96.3% | [6] 26.8% | [8] 16.9% | [9] 47%

CN1CCc2c(sc3ncnc(N/N=C/c4cn(-c5ccccc5)nc4-c4ccc(Br)cc4)c23)C1
inactive: [1] 35.8% | [3] 48.5% | [4] 51.4% | [5] 107% | [6] 56.7% | [8] 70.1%
active: [2] 4.42% | [7] 4.8% | [9] 8.08%

CCCS(=O)(=O)c1oc(-c2ccc(F)cc2)nc1S(=O)(=O)c1ccc(F)cc1
active: [1] -46.6% | [2] -69.3% | [3] -68.3% | [4] -90.7% | [7] -96% | [9] -52.2%
inactive: [5] 83.3% | [6] 74.9% | [8] 56.8%

Cc1nc(Nc2nc(C)c3ccc(OCCN4CCOCC4)cc3n2)[nH]c(=O)c1C
inactive: [8] 11.9%
active: [1] 7.09% | [2] 0.429% | [3] -39.9% | [4] -22.1% | [5] -6.44% | [6] -14% | [7] 3.38% | [9] -19.5%

CO[C@H]1CSS[C@@H]1Cn1nc(-c2ccc(Oc3ccccc3)cc2)c2c(N)ncnc21
inactive: [1] 36.4% | [2] 48.2% | [3] 28.5% | [4] 50.2% | [6] 29.4% | [7] 61.2% | [8] 28.4% | [9] 42.6%
active: [5] -1.28%

Cc1ccc(-c2cc(-c3cc4ccccc4nc3Cl)[nH]c(=S)n2)cc1
inactive: [1] 64.6% | [2] 68.2% | [3] 87% | [4] 80.6% | [5] 74.2% | [6] 58.7% | [7] 68.4% | [8] 32.2% | [9] 42%

COc1ccc(C=CC(=O)c2ccc(-n3c(C)nc4c(cnn4-c4ccccc4)c3=O)cc2)cc1
inactive: [2] 83.4% | [3] 111% | [4] 65.7% | [5] 123% | [6] 92.7% | [7] 61% | [8] 85.5% | [9] 62.3%
active: [1] -18.8%

COc1ccc2[nH]c(O)c(N=NC(=O)c3cc(-c4ccc(C)cc4)nc4ccccc34)c2c1
inactive: [1] 76.4% | [2] 88.5% | [3] 119% | [4] 91.8% | [5] 106% | [6] 102% | [7] 98.3% | [8] 91% | [9] 71.6%

COc1ccc2nc(Nc3cccc(NC(=O)c4ccc(CN5CCN(C)CC5)c(C(F)(F)F)c4)c3)ccc2c1
active: [1] -33% | [2] -38.1% | [3] -75% | [4] -27.1% | [5] -48.8% | [6] -69.8% | [7] -36% | [8] -23.1% | [9] -37.9%

Brc1ccc(/C=N/Nc2ncnc3sc4c(c23)CCN(Cc2ccccc2)C4)cc1
inactive: [1] 48.5% | [3] 99.9% | [4] 43.7% | [5] 107% | [6] 94.6% | [7] 33% | [8] 48.3% | [9] 68.8%
active: [2] 3.8%

O=C(Nc1ccc(OCC(=O)c2ccccc2)cc1)Nc1ccc(Cl)c(C(F)(F)F)c1
active: [1] 7.07% | [8] 9.19%
inactive: [2] 29.8% | [3] 35.8% | [4] 22.9% | [5] 16.4% | [6] 28.9% | [7] 23.8% | [9] 18.5%

CC[C@@]1(O)C(=O)OCc2c1cc1n(c2=O)Cc2c-1nc1cc(F)c(C)c3c1c2[C@@H](N)CC3
inactive: [8] 51.3%
active: [1] -3.74% | [2] -38.3% | [3] -12.5% | [4] -4.52% | [5] -32% | [6] -47.8% | [7] -17.8% | [9] -12.2%

O=C1Nc2cc(-c3ccc(NC(=O)c4cccc([N+](=O)[O-])c4)cc3)ccc2/C1=C/c1ccc[nH]1
inactive: [1] 82.9% | [2] 90.4% | [3] 99.6% | [4] 52.3% | [5] 115% | [6] 95.7% | [7] 99.4% | [8] 108% | [9] 89.5%

O=C(c1ccc(O)cc1)C1[C@H](c2ccc(Br)cc2)[C@@H](c2ccccc2)NC12C(=O)Nc1ccccc12 (some centres not stated)
inactive: [1] 23% | [2] 32.4% | [3] 58.7% | [4] 34.1% | [5] 77.3% | [6] 25.8% | [7] 15% | [8] 28.5% | [9] 22.4%

COc1ccc2nc(Cl)c(-c3cc(-c4ccccc4)nc(=S)[nH]3)cc2c1
inactive: [1] 71.7% | [2] 68.2% | [3] 95.1% | [4] 90.1% | [5] 37.4% | [6] 79% | [7] 80.8% | [8] 31.7% | [9] 40.9%

CCCCCCCCCCCCCCCCCCCC(=O)NCCc1c[nH]c2ccc(OC(=O)NOCCOCCOCCOCCOCCOCCOCCOCCOCCOCCOCCOCCOCCOCCOCCOCCOCCOCCOCCOCCOCCOCCOC)cc12
active: [1] -29.5% | [2] 7.17% | [3] -5.89% | [5] -10.1% | [8] -18.9%
inactive: [4] 29.8% | [6] 18.9% | [7] 11.8% | [9] 89.3%

CS(=O)(=O)Nc1ccc(-c2ccc3c(c2)ncn3-c2ccc(NC(=O)Nc3ccc(Cl)c(C(F)(F)F)c3)cc2)cc1
active: [1] -28.6% | [2] -34.8% | [3] -84.9% | [4] -47.2% | [5] -53.4% | [6] -43.1% | [7] -54.3% | [8] -33.2% | [9] -1.05%

COc1cc(NC(=O)c2cc(-c3ccc(F)cc3F)ccc2O)cc(OC)c1OC
inactive: [1] 12% | [2] 48% | [3] 111% | [4] 17.3% | [5] 34.5% | [6] 38% | [7] 26.1% | [8] 26.1% | [9] 41.5%

Reference: PubChem BioAssay (NCI)
